The source made the active and inactive calls.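 How the source made its calls, unless noted: active means fluorescence slope higher than the sample average by over 3 SD (cut at about -0.22 in these data, passing the limit was not always enough); inactive means the rest.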
Experiments:
[1] = inhibitors of TNFa-induced NFkB p65 translocation, primary screen, imaging, HUVEC, MLSMR starter and 10KST1 sets (AID 438;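 active means inhibition above 20% together with a positive visual image hit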;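 further: compound added about 3h40 before a 20 min TNFalpha stimulation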;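 on inhibition: signal is the nuclear over cytoplasmic p65 intensity ratio per well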); details: HUVEC TNFa-induced p65 nuclear translocation; cell count: measured here: nuclei count (cytotoxicity indicator), at 2.08 µM; inhibition: at 2 µM, stronger effect = higher value, 0% TNFa-plus-vehicle, 100% no-TNFa wells
[2] = inhibitors of mutant huntingtin aggregation, primary screen, imaging, exon1htt(103Q)mCFP cells, high-content imaging (AID 483;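 active means visual image review flags a hit and inhibition of aggregation exceeds 20%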;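 further: compound exposure lasted 3 days before fixation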;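 on nuclei count: percent of the per-plate median nuclei count of sample wells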); details: exon1htt(103Q)mCFP cell line, aggregate imaging, at 2 µM; inhibition of aggregation: stronger effect = higher value; nuclei count: measured here: cell count, toxicity
[3] = inhibitors of E-selectin induction by TNFa, primary screen, imaging, HUVEC, immunofluorescence, MLSMR starter and 10KST1 sets (AID 487;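 active means visually confirmed hit in the image check and inhibition above 20%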;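 on inhibition: signal is fraction of cell area covered by stained E-selectin grains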;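 on nuclei count: 100% = median nuclei count of all wells on the same plate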); details: HUVEC TNFalpha-induced E-selectin immunofluorescence imaging, at 2 µM; inhibition: stronger effect = higher value; nuclei count: measured here: cell number, toxicity
[4] = biological target: Voltage-gated potassium channel subunit beta-2 (Rattus norvegicus) (UniProt P62483); test: KvBeta enzyme negative modulators, primary screen, biochemical, NADPH fluorescence (AID 622); details: recombinant KvBeta, 4-cyanobenzaldehyde reduction, at 10 µM, stronger effect = higher value;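 further: slope of raw intensity against log time taken from 70 to 1610 s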
[5] = biological target: Voltage-gated potassium channel subunit beta-2 (Rattus norvegicus) (UniProt P62483); test: KvBeta positive modulators, primary screen, biochemical, NADPH fluorescence (AID 623;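 active means NADPH fluorescence slope more negative than the mean of all samples by about 3 SD, 99.7% confidence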;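 further: fluorescence intensity change per second fitted from 20 to 320 s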); details: Recombinant KvBeta, NADPH fluorescence decrease slope, 10 min; at 10 µM; stronger effect = lower value
[6] = biological target: Alpha-2C adrenergic receptor (Homo sapiens) (UniProt P18825); test: modulators of alpha2C/GIRK thallium flux, primary screen, cell-based, HEK293 alpha2C/GIRK1/2 (AID 624;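 active means fluorescence slope after compound addition differing from the mean of all screened samples at 99.7% confidence, in either direction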;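 further: slope of fluorescence ratio to pre-addition baseline per second over 15 to 24 s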); details: thallium flux BTC fluorescence, at 10 µM, actives lie on both sides
[7] = inhibitors of Sendai virus-induced IRF3 signaling, primary screen, TLR/RLR signaling modifier project, cell-based, Sendai virus stimulus, luciferase, 10K MLSCN set (AID 602276;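 active means inhibition at or above 50% at 10 µM; inactive means inhibition below 50%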;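 further: firefly luciferase from ISG56 promoter only with Renilla not read in this screen; 0% = Sendai virus plus DMSO and 100% = medium plus DMSO without virus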); details: HEK293 RL24 IRF3 luciferase reporter, at 10 µM, stronger effect = higher value
[8] = inhibitors of poly I:C-induced TLR3 signaling, primary screen, cell-based, poly I:C stimulus, luciferase, 10K MLSCN set (AID 602277;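 active means inhibition of the reporter signal at or above 50%; inactive means inhibition below 50%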); details: HEK293-TLR3 RL24 IRF3 luciferase reporter, at 10 µM, stronger effect = higher value

Voltage-gated potassium channel subunit beta-2 (Rattus norvegicus), sequence (P62483 whole entry, looked up): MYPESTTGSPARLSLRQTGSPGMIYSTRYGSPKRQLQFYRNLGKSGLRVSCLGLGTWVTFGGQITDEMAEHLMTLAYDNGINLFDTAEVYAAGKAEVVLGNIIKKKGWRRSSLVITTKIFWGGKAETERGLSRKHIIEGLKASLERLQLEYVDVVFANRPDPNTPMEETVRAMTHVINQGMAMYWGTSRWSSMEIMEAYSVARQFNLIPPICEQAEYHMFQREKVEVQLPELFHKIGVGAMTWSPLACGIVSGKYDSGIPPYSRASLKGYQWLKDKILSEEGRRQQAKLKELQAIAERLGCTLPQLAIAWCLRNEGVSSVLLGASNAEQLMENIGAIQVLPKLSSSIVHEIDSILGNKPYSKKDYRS
Alpha-2C adrenergic receptor (Homo sapiens), sequence (P18825 whole entry, looked up): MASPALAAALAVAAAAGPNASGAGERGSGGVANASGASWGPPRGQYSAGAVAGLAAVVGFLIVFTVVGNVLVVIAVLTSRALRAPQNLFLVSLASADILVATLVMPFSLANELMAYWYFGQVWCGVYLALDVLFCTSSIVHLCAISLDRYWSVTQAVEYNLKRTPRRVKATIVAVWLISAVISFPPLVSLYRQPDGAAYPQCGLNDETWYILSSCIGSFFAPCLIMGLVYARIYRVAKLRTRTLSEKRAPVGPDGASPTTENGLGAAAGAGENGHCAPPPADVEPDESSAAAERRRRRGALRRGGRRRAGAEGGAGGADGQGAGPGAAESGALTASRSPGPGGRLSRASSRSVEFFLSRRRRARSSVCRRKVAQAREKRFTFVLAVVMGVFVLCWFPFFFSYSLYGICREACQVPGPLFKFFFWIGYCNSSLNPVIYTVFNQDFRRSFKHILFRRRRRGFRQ

SMILES	cell count [1]	inhibition [1]	inhibition of aggregation [2]	nuclei count [2]	inhibition [3]	nuclei count [3]	fluorescence slope [4]	NADPH fluorescence slope [5]	slope [6]	inhibition [7]	inhibition [8]
O=C(CCC(=O)c1cccs1)NCc1ccccc1	462	-0.2% (inactive)	-5.4% (inactive)	111%	-24.2% (inactive)	132%	-0.622 (inactive)	-5.1e-06 (inactive)	0.0103 (inactive)	-1.41% (inactive)	1.97% (inactive)
O=C(O)c1ccc2c(c1)N(Cc1ccccc1F)C(=O)c1ccccc1S2=O (stereo not given)	585	-1.2% (inactive)	17.9% (inactive)	64.2%	-49.8% (inactive)	107%	-0.537 (inactive)	-5.5e-07 (inactive)	0.0062 (inactive)	11.3% (inactive)	7.14% (inactive)
O=c1ccc2cc3c([nH]c4ccc(Br)cc43)oc-2c1O	447	4.7% (inactive)	-0.5% (inactive)	111%	-84.7% (inactive)	109%	-0.596 (inactive)	-5.1e-05 (inactive)	0.00638 (inactive)	11.2% (inactive)	24.2% (inactive)
CCOCCCNC(=O)C(NC(=O)c1ccccn1)c1ccc(C)cc1 (stereo not given)	314	-13.4% (inactive)	2.7% (inactive)	116%	-18.5% (inactive)	111%	-0.592 (inactive)	-4e-05 (inactive)	0.00635 (inactive)	15.1% (inactive)	18.1% (inactive)
O=C(c1cnn2c1NC(c1ccco1)CC2C(F)(F)F)N1CCN(c2cccc(Cl)c2)CC1 (stereo not given)	313	-3.8% (inactive)	-7.8% (inactive)	114%	-38.6% (inactive)	126%	-0.382 (inactive)	-6e-05 (inactive)	0.00418 (inactive)	46.3% (inactive)	19.8% (inactive)
CNC(=O)CSc1nnc(-c2ccc(S(=O)(=O)N3CCCC3)cc2)n1-c1cccc(C)c1C	643	-2.4% (inactive)	-15.2% (inactive)	108%	-87.7% (inactive)	106%	-0.458 (inactive)	-4.2e-05 (inactive)	0.00667 (inactive)	12.2% (inactive)	33.2% (inactive)
O=S1(=O)N=C(Nc2nc3c(s2)CCCC3)c2ccccc21	319	-4.2% (inactive)	5% (inactive)	102%	-33.1% (inactive)	111%	-0.468 (inactive)	5.2e-05 (inactive)	0.00562 (inactive)	-62.5% (inactive)	-97.7% (inactive)
CCOC(=O)N1CCN(c2c(NCCCOC(C)C)c(=O)c2=O)CC1	642	-1.6% (inactive)	-10.2% (inactive)	109%	27.9% (inactive)	122%	-0.513 (inactive)	-2.4e-05 (inactive)	0.00694 (inactive)	7.84% (inactive)	16% (inactive)
O=C(CN1CCN(c2ncccn2)CC1)Nc1ccccc1-n1cccc1	327	13.4% (inactive)	16% (inactive)	81.3%	25.5% (inactive)	93.4%	-0.621 (inactive)	-6.7e-06 (inactive)	0.006 (inactive)	14.7% (inactive)	8.32% (inactive)
c1coc(-c2nnc(NC3=NCCC3)o2)c1	527	-5.3% (inactive)	6.6% (inactive)	98.8%	-80.8% (inactive)	162%	-0.526 (inactive)	2.5e-05 (inactive)	0.0054 (inactive)	-15.4% (inactive)	-42.4% (inactive)
CCCC(=O)C1=C(N(C)c2ccccc2)CC(C)(C)C(C(=O)OC)C1=O (stereo not given)	429	-0.3% (inactive)	3.6% (inactive)	92.5%	-8.2% (inactive)	121%	-0.445 (inactive)	-7.2e-06 (inactive)	0.00268 (inactive)	9.63% (inactive)	33.4% (inactive)
CCOC(=O)C(C)Sc1nnc(Cc2cc(=O)[nH]c(=O)[nH]2)n1-c1ccc(Cl)cc1 (stereo not given)	817	-6.8% (inactive)	4.6% (inactive)	107%	-37.1% (inactive)	99.1%	-0.615 (inactive)	5.1e-06 (inactive)	0.00534 (inactive)	15.5% (inactive)	12% (inactive)
CC(C)CN(CC(C)C)C(=O)CS(=O)(=O)Cc1ccccc1	334	-1.2% (inactive)	-5.8% (inactive)	98.4%	-51.3% (inactive)	116%	-0.492 (inactive)	-6.4e-05 (inactive)	0.00578 (inactive)	6.49% (inactive)	16.4% (inactive)
CCOC(=O)CN1CC23C=CC(O2)C(C(=O)Nc2ccc(OCC)cc2)C3C1=O (stereo not given)	615	0.7% (inactive)	-10.5% (inactive)	112%	-5.7% (inactive)	106%	-0.517 (inactive)	-1.3e-05 (inactive)	0.00673 (inactive)	7.04% (inactive)	15.5% (inactive)
CC(C)(C)C(=O)Cn1c[n+](N)cn1	545	-9.5% (inactive)	-3.6% (inactive)	118%	18.1% (inactive)	105%	-0.62 (inactive)	-3.8e-05 (inactive)	0.00385 (inactive)	18.9% (inactive)	26.2% (inactive)

From PubChem BioAssay
